We go through 40 compounds from PubChem BioAssay (Tox21).

The source made the active and inactive calls. Where a call stands in place of a potency, no number is given. The call rests on the fitted dose curve.
Potency means the concentration at half of the fitted maximal effect.

Chain of Acetylcholinesterase (Homo sapiens) (P22303 whole entry, looked up): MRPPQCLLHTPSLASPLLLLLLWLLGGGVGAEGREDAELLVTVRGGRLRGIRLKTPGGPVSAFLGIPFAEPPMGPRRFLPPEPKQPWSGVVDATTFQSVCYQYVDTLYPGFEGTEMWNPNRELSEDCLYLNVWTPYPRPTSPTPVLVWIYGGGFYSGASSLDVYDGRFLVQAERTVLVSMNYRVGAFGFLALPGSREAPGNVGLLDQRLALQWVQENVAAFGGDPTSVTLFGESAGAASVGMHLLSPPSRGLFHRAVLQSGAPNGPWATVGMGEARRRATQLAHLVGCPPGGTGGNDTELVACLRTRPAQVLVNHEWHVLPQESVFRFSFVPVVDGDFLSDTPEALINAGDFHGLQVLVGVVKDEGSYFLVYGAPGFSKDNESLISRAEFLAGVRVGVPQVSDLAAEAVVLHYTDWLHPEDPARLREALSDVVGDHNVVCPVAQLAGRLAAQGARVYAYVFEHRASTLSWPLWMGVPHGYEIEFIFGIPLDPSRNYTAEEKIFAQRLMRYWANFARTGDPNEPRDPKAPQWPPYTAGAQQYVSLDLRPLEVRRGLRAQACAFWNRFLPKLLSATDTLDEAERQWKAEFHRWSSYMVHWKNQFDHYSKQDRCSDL

This assay addresses Acetylcholinesterase (Homo sapiens) (UniProt P22303). The assay can be described thus: Acetylcholinesterase (AChE) small molecule antagonists: enzyme-based qHTS assay with human liver microsomes (AID 1347399). Further: nearly all actives have a fitted effect of over 60% in size. The following applies: Potency: qHTS inhibition; series mostly up to 115 µM. The source says: National Center for Advancing Translational Sciences [NCATS]
Division of Preclinical Innovation [DPI]
U.S. Environmental Protection Agency [EPA]
National Institutes of Environmental Health Sciences [NIEHS]
National Toxicology Program [NTP]
U.S. Food and Drug Administration [FDA]
Acetylcholinesterase (AChE) is the primary cholinesterase in the body that hydrolyzes a key neurotransmitter, acetylcholine. Inhibition of AChE activity can lead to neurotoxicity. The known inhibitors include organophosphorous pesticides (OP), chemical warfare agents, drugs, and various phytochemicals. Some compounds like OP compounds may need metabolic activation to be active AChE inhibitors. The cytochrome P450 (CYP) superfamily in the human microsomes is responsible for the metabolism of various endogenous and exogenous compounds.
An enzyme-based assay with the recombinant human AChE, human liver microsomes and Amplite Colormetric acetylcholinesterase assay kit (AAT Bioquest, Sunnyvale, CA) was used to evaluate compounds in the Tox21 10K library that need metabolic activation for AChE inhibition. The assay uses 5, 5-dithiobis-(2-nitrobenzoic acid) (DTNB) to quantify the thiocholine produced from the hydrolysis of acetylthiocholine by AChE.
Tox21 Assay Protocol Summary:
For the enzyme-based AChE assay with microsomes addition, a mixture of human AChE (50 mU/mL) and human liver microsomes (0.25 mg/mL, final concentration) in 3 uL/well was dispensed into black, clear-bottom 1536-well plates using a Multidrop Combi dispenser (Thermo Scientific, MA). Then, 23 nL of compound or DMSO (vehicle control) was transferred into the assay plates by a Pintool Station (Wako Automation, CA). Following compound addition, 1 uL of NADPH (0.25 mg/mL, final concentration) was transferred to the assay plate by a Flying Reagent Dispenser (Beckman Coulter, CA). The plates were incubated for 30 min at 37 C and 5% CO2, followed by the addition of 4 uL of colorimetric detection cocktail solution (DTNB, acetylthiocholine) into each well using a Flying Reagent Dispenser (Beckman Coulter, CA) and then 10 min incubation at room temperature.
With `CCN(CC)C(=S)[S-].CCN(CC)C(=S)[S-].[Zn+2]`, the Potency result is “inactive”.

Regarding `CC(C)CCCCCCCOP(=O)(Oc1ccccc1)Oc1ccccc1`, the Potency entry is “inactive”.

As for `Clc1ccc(Oc2ccccc2)cc1`, the Potency result is “inactive”.

For `CC(C)(C)OO`, the Potency entry is “inactive”.

As to `CCOC(=O)c1ccccc1S(=O)(=O)NC(=O)Nc1nc(Cl)cc(OC)n1`, the Potency entry is “inactive”.

Turning to `C[C@]12CC[C@H]3[C@@H](CCC4=CC(=O)CC[C@@]43C)[C@@H]1CC[C@@H]2O`, the Potency result is “inactive”.

Take `ClC(Cl)=C(Cl)Cl`: the Potency result is “inactive”.

Take `c1ccc2c(c1)OCC(C1=NCCN1)O2` (stereo not given): the Potency entry is “inactive”.

Consider `C[C@]12CC[C@@H]3c4ccc(OC(=O)N(CCCl)CCCl)cc4CC[C@H]3[C@@H]1CC[C@@H]2O`, for which the Potency entry was “inactive”.

For the compound `O=C1C=CC(=O)c2ccccc21`, the Potency entry is “inactive”.

As for `SCc1ccco1`, the Potency result is “inactive”.

For `CC(C)OC(=O)C(O)(c1ccc(Cl)cc1)c1ccc(Cl)cc1`, the Potency entry was “inactive”.

Take `S=C=Nc1cccc2ccccc12`: the Potency entry was “inactive”.

`CC(=O)Nc1ccc2c(c1)Cc1ccccc1-2`: the Potency result is “inactive”.

In the case of `Cc1cc(C(F)(C(F)(F)F)C(F)(F)F)ccc1NC(=O)c1cccc(I)c1C(=O)NC(C)(C)CS(C)(=O)=O`, the Potency result was “inactive”.

As for `O=[N+]([O-])c1ccc2ccc3cccc4ccc1c2c34`, the Potency entry was “inactive”.

For `COc1ccc(OC)c(C=O)c1`, the Potency entry was “inactive”.

For the compound `CCC(C)c1cc(C(C)(C)C)cc(-n2nc3ccccc3n2)c1O` (stereo not given), the Potency entry is “inactive”.

As for `CC1CCC(C(C)C)C(OC(=O)c2ccccc2N)C1` (stereo not given), the Potency result is “inactive”.

On to `CC1(c2ccc(Oc3ccccc3)cc2)OC(=O)N(Nc2ccccc2)C1=O` (stereo not given), for which the Potency entry is “inactive”.

With `CCC(C)(C)C(=O)OC1=C(c2ccc(Cl)cc2Cl)C(=O)OC12CCCCC2`, the Potency entry is “inactive”.

With `CC(C)CBr`, the Potency result was “inactive”.

Regarding `COP(=O)(OC)SCn1c(=O)oc2cc(Cl)cnc21`, the Potency was 71 µM (active).

For the compound `Clc1ccc(CO/N=C(\Cn2ccnc2)c2ccc(Cl)cc2Cl)c(Cl)c1`, the Potency entry was “inactive”.

On to `Oc1ccccc1Br`, for which the Potency result is “inactive”.

On to `N#Cc1ccccc1N`, for which the Potency result is “inactive”.

Turning to `Clc1ccc(C(c2ccc(Cl)cc2)C(Cl)(Cl)Cl)cc1`, the Potency result is “inactive”.

Consider `CC(C)OS(C)(=O)=O`, for which the Potency result is “inactive”.

For the compound `c1cc[c]([Sb]([c]2ccccc2)[c]2ccccc2)cc1`, the Potency result is “inactive”.

With `O=[N+]([O-])c1cc([N+](=O)[O-])c2ccccc2c1`, the Potency entry is “inactive”.

On to `O=C(NC(=O)c1c(F)cccc1F)Nc1cc(Cl)c(OC(F)(F)C(F)F)c(Cl)c1`, for which the Potency entry was “inactive”.

`[Cl][Sn]([c]1ccccc1)([c]1ccccc1)[c]1ccccc1`: the activity change, negative = inhibition is 0.0872% [at 23.6 µM] (inactive).

Consider `O=C1c2ccccc2C(=O)C1C(=O)C(c1ccccc1)c1ccc(Cl)cc1` (stereo not given), for which the Potency result was “inactive”.

In the case of `ClC1=C(Cl)[C@]2(Cl)[C@@H]3[C@@H]4C[C@@H]([C@H]5O[C@@H]45)[C@@H]3[C@@]1(Cl)C2(Cl)Cl`, the Potency result was “inactive”.

`[Cl][Sb]([Cl])[Cl]`: the Potency entry was “inactive”.

For `COCC(=O)N(c1c(C)cccc1C)[C@H](C)C(=O)OC`, the Potency result was “inactive”.

With `ClC1=C(Cl)[C@]2(Cl)[C@H]3[C@H]([C@H]4C=C[C@H]3C4)[C@@]1(Cl)C2(Cl)Cl`, the Potency result is “inactive”.

For `O=C(Nc1ccc2[nH]ccc2c1)c1cc2cc(F)ccc2n1Cc1cccc(F)c1`, the Potency result was “inactive”.

As for `BrC(Br)Br`, the Potency result was “inactive”.

For `CC(C)Oc1cccc(NC(=O)c2ccccc2C(F)(F)F)c1`, the Potency result is “inactive”.
